Assay outcomes as filed in PubChem.
CYP2C9 act: human CYP2C9 activators, primary screen, biochemical, luminescence. recombinant CYP2C9, luciferin-H conversion; hits give high values; factor 1 = untreated enzyme, 0 = blocked. Cytochrome P450 2C9 (Homo sapiens), P11712. activation factor at 5 µM. hit rate 1.4% among 96,000;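 active = activation factor of 2 or more for CYP2C9 at a 5 µM dose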
sEH inhibitor: soluble epoxide hydrolase inhibitors, primary screen, biochemical, human sEH; recombinant human sEH enzymatic activity assay; inhibition, % at 2 µM; hit rate 0.34% among 91,000; in the data active = inhibition above about 80%
Target sequence (P34913 whole entry, looked up): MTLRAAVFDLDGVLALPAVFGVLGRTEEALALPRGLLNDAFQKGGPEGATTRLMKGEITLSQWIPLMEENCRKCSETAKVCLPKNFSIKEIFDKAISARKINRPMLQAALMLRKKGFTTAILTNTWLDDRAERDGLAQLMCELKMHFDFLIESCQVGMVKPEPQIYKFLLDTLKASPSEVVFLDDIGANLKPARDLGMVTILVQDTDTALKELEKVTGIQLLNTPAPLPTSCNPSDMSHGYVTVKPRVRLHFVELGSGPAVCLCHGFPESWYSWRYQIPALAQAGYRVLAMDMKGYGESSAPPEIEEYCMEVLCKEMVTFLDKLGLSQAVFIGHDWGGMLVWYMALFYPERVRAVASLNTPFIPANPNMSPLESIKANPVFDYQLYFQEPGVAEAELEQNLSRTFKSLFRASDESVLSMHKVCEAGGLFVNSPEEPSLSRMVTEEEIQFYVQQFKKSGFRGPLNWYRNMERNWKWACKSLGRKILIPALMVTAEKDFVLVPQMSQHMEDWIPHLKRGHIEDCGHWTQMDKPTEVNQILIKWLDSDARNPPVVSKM
CYP2C19 activ: human CYP2C19 activators, primary screen, biochemical, luminescence; activation factor at 5 µM; AID 1025, 2008; 96,000 tested, under 10 active; recombinant CYP2C19, luciferin-H EGE luminescence; hits give high values; 0 = fully inhibited enzyme, 1 = untreated enzyme; Cytochrome P450 2C19 (Homo sapiens), P33261;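 active = activation factor of at least 2 at 5 µM in the primary screen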
CYP2C19 inhib: blockers of cytochrome P450 2C19 activity – biochemical, luminescence, ADME assay, primary screen. AID 778, 2007. CYP2C19 Supersomes, luciferin-H EGE luminescence, 30 min. inhibition, % at 5 µM. hit rate 21% among 96,000;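 active = CYP2C19 inhibition above a set limit at 5 µM in the primary screen, cut at about 50% in these data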
sEH activator: soluble epoxide hydrolase activators, primary screen, biochemical, human sEH | Bifunctional epoxide hydrolase 2 (Homo sapiens), P34913 | purified human sEH enzymatic activity, activator screen | activation, % at 2 µM | hit rate 0.04% among 91,000; in the data active = activation above about 37%
CYP2C9 inhib: blockers of cytochrome P450 2C9 activity – biochemical, luminescence, ADME assay, primary screen; inhibition, % at 5 µM; AID 777, 2007; CYP2C9 Supersomes, luciferin-H conversion; hit rate 20% among 96,000;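 active = blocking of liver enzyme CYP2C9 beyond about 50% at 5 µM, limit read from the data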
Each line names hits and unclear results; the compound was inactive in the other large screens. Compounds with a hit are over-represented: about 27% of the library has one in this group of screens.

CN(C)S(=O)(=O)N1CCN(S(=O)(=O)c2ccc3ccccc3c2)CC1	none
Cc1ccc(N(CC(=O)N2CCc3ccccc32)S(=O)(=O)c2cccs2)cc1	none
CCOC(=O)c1ccccc1NC(=O)CN(c1cccc(OC)c1)S(C)(=O)=O	CYP2C19 inhib 99, CYP2C9 inhib 95 (no result: sEH inhibitor, sEH activator)
COC(=O)/C(=C\Nc1ccccc1N)c1ncc(C(F)(F)F)cc1Cl	none
N/C(COc1cccc(Cl)c1)=N\NS(=O)(=O)c1ccccc1	none
COc1ccc(C(=O)CSc2nnnn2Cc2ccccc2)cc1	CYP2C19 inhib 59.9
CCOCc1nnc(NC(=O)c2cc(Cl)ccc2OC)s1	none
O=C(COc1ccc(S(=O)(=O)NC2CCCCC2)cc1Cl)NCc1cccnc1	CYP2C9 inhib 98
Cc1ccccc1Nc1nc(-c2sc(NC(=O)c3cccc(Cl)c3)nc2C)cs1	none
Cn1nnnc1SCC(=O)c1ccc(Br)s1	CYP2C19 inhib 65
O=C(OCc1c(Cl)nc2sccn12)c1cc2c(s1)CCCC2	none
CCCS(=O)(=O)N1CCc2cc(OC)c(OC)cc2C1	CYP2C19 inhib 55
CCOC(=O)c1cc(C)n(Cc2cccc(OC)c2OC)c1C	none (no result: sEH inhibitor, sEH activator)
CNC(=O)/C=C1\NC(C)(C)Cc2c1ccc1ccccc21	CYP2C19 inhib 67
CC(COc1cccc2ccccc12)CN1CCN(C)CC1 (stereo unspecified)	none (no result: sEH inhibitor, sEH activator)
O=C(Nc1nnc(C2CC2)o1)c1ccc(S(=O)(=O)N2CCCc3ccccc32)cc1	CYP2C9 inhib 95
CCC(C)(C(=O)NC1CCCC1)N(C(=O)c1ccccn1)c1ccc(C)cc1 (stereo unspecified)	none
O=c1c2ccccc2nc(SCc2nc3ccccc3s2)n1Cc1ccco1	CYP2C9 inhib 54.8
Cc1cccc(NC(=S)NC2CC3CCCC(C2)N3Cc2cccs2)c1 (stereo unspecified)	none
Cc1ccc(C(=O)C(OC(=O)CNS(=O)(=O)c2ccccc2)c2ccccc2)cc1 (stereo unspecified)	CYP2C9 inhib 55
O=C(O)c1ccccc1S(=O)(=O)c1ccccc1CO	none
N#Cc1cccc(C(c2nnnn2C2CCCC2)N2CCCCCC2)c1 (stereo unspecified)	none
O=C(NCC1(c2ccccc2)CCOCC1)c1ccc(Br)o1	CYP2C19 inhib 72.5
CCOC(=O)N1CCC(NC(=O)c2ccc(CS(=O)(=O)c3ccc(OC)cc3)o2)CC1	CYP2C9 inhib 93
CCCOC(=O)c1ccc(OCC(O)CN2C(=O)NC(C)(C)C2=O)cc1 (stereo unspecified)	none (no result: sEH inhibitor, sEH activator)
OCc1cn(-c2ccccc2)nc1-c1ccc2c(c1)OCCO2	none
Cc1cccc(NS(=O)(=O)c2cccs2)n1	none
O=S(=O)(Nc1ccc2c(c1)OCO2)c1ccc(Br)s1	CYP2C19 inhib 78, CYP2C9 inhib 96
Cc1cccc(N(C)C(=O)c2coc(=O)c3ccccc23)c1	none
CC(C)n1c(CCCO)nc2ccccc21	none (no result: sEH inhibitor, sEH activator)
CC(C)C(=O)c1cn(CC(=O)N2CCCc3ccccc32)c2ccccc12	CYP2C9 inhib 74
O=C1NCC(c2ccccc2)C1C(=O)N/N=C\c1ccc(-c2cccc(Cl)c2Cl)o1 (stereo unspecified)	CYP2C9 inhib 59
CCOc1ccccc1C1CC(=O)Nc2c1c(=O)n(C)c(=O)n2C (stereo unspecified)	none
CCn1c(SCC(=O)N2CCN(c3ccccc3F)CC2)nnc1-c1ccoc1C	CYP2C19 inhib 54, CYP2C9 inhib 53 (no result: sEH inhibitor, sEH activator)
N#C/C(=C/c1ccc(N2CCOCC2)c([N+](=O)[O-])c1)C(N)=O	none
COc1ccc(-c2nc3n(n2)C(c2ccccc2)C2=C(CCCC2=O)N3)cc1OC (stereo unspecified)	none
O=C1C=C(c2ccccc2)C(=O)N1Nc1ccccc1	none
CN1CCN(S(=O)(=O)c2cccc(S(=O)(=O)c3cccc(S(=O)(=O)N4CCN(C)CC4)c3)c2)CC1	CYP2C9 inhib 80
Cc1ccc(NC(=S)N/N=C/c2ccc(Cl)c([N+](=O)[O-])c2)cc1	CYP2C9 inhib 56
C=CCn1c(SCC(=O)NCc2ccco2)nc2sc3c(c2c1=O)CCCC3	none
O=C(NCCc1c[nH]c2ccccc12)c1cc2sccc2n1Cc1ccccc1	CYP2C19 inhib 65, CYP2C9 inhib 82
O=C(CCc1ccccc1)NCCCN1CCOCC1	none
CSC(=NCc1cccnc1)NS(=O)(=O)c1cccs1	CYP2C19 inhib 65
COc1ccccc1C1CC(c2ccc(Cl)cc2)Nc2nc(N)nn21 (stereo unspecified)	CYP2C19 inhib 50
CCOc1ccc(C2Sc3ccccc3NC3=C2C(=O)OC3)cc1 (stereo unspecified)	CYP2C19 inhib 68.2, CYP2C9 inhib 55.7
Cn1c(/C=N/NC(=O)c2ccccc2)nc2ccccc21	none
O=C1CC(C(=O)Nc2ncccn2)C(c2ccccc2)O1 (stereo unspecified)	none
O=C(NCc1ccco1)c1ccc(=O)oc1	none (no result: sEH inhibitor, sEH activator)
Cc1ccc(C(=O)N/C(=C/c2ccc(-c3cc(C(F)(F)F)ccc3Cl)o2)C(=O)NCc2cccnc2)cc1	CYP2C9 inhib 58 (no result: sEH inhibitor, sEH activator)
N#Cc1c(-c2ccccc2)cc(C2CC2)nc1SCC(=O)c1cccs1	none
CC1=CC(C)(C)Nc2ccc(OC(=O)c3ccco3)cc21	CYP2C19 inhib 78.0
CCOc1ccc(/C(O)=C2/C(=O)C(=O)N(CCOCCO)C2c2cccnc2)cc1 (stereo unspecified)	none
O=Cc1c(-[n+]2ccccc2)nc([O-])n1-c1ccccc1	none
CCCOc1ccccc1C1C(C(=O)OC)=CN(C(C)C)C=C1C(=O)OC	CYP2C19 inhib 89, CYP2C9 inhib 87
Cc1ccc(-c2noc(CCC(=O)N3CCN(c4cccc(C(F)(F)F)c4)CC3)n2)cc1	CYP2C19 inhib 77, CYP2C9 inhib 93 (no result: sEH inhibitor, sEH activator)
O=C(NCCCn1ccnc1)c1noc2c1CCCC2	CYP2C19 inhib 68.6, CYP2C9 inhib 84.8 (no result: sEH inhibitor, sEH activator)
O=C1c2ccccc2C(=O)N1CCc1csc(-c2ccc(F)cc2)n1	CYP2C19 inhib 100
O=c1c2c3nc4ccccc4nc3n(Cc3ccccc3)c2ncn1Cc1ccco1	CYP2C9 inhib 61
CCOc1ccc(C2=Nn3cnnc3SC2)cc1	CYP2C19 inhib 95
CCc1ccccc1NC(=O)CSC1=C(C#N)C(c2ccc(O)c(OC)c2)C2=C(CCCC2=O)N1 (stereo unspecified)	CYP2C9 inhib 56 (no result: sEH inhibitor, sEH activator)
O=C(Nc1ccsc1C(=O)N1CCCCCC1)c1ccccc1	none
CCOC(=O)C(NC(C)=O)C(OC(C)=O)c1cccc(N(CCO)CCO)c1 (stereo unspecified)	none
O=C(O)c1ccc(-c2ccco2)n1Cc1ccccc1	CYP2C9 inhib 71
COc1cccc(Nc2c(F)c(F)c(F)c(F)c2C(=O)O)c1	CYP2C9 inhib 61.1
